Key:
Test in all cases: log2 ratio of Biotin-Ahx-Ub-VS probe labelling (fragment/DMSO); higher = less target engagement (more negative = stronger competition), active = hit call of the paper (q ≤ 0.05, log2 ratio ≤ -1)
Details in all cases: compound concentration: 200 uM; treatment time: 3 h
USP42 = target: T1, USP42 (UniProt Q9H9J4)
T1 sequence (whole entry): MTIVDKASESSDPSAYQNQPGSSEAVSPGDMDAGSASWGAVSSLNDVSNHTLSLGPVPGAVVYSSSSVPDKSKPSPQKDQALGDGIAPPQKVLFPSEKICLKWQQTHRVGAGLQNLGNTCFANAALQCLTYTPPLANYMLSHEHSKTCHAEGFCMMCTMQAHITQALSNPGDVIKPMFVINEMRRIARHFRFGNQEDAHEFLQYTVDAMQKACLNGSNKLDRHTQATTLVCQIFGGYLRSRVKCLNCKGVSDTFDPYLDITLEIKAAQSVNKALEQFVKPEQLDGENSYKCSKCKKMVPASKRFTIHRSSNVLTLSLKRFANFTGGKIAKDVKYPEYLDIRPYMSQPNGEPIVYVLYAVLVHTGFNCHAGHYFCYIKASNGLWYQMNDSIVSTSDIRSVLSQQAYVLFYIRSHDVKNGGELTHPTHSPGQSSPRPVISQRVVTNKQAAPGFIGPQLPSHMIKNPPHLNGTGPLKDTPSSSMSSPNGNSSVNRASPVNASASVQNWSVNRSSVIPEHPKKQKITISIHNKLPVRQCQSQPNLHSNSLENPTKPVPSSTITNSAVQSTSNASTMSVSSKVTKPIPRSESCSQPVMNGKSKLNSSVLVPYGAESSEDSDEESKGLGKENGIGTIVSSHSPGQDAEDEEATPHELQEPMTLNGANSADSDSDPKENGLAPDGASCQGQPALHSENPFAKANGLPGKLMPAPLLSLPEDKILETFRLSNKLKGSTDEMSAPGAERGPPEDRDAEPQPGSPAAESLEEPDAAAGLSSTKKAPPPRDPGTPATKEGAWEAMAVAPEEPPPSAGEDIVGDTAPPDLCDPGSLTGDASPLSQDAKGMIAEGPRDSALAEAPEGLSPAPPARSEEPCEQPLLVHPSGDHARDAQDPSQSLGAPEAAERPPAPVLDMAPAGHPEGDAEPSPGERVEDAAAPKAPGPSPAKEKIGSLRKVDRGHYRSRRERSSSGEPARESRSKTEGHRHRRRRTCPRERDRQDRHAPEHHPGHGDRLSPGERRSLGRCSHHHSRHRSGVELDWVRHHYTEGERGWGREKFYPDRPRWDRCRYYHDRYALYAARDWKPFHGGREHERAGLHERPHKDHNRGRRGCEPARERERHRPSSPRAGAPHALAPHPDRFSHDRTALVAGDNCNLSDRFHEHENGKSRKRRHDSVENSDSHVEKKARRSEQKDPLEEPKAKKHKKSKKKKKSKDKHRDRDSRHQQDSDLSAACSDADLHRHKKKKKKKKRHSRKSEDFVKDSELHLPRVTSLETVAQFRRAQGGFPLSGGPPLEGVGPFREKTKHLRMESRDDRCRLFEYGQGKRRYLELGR
In short: (§1)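 Labelling with Biotin-Ahx-Ub-VS (0.5 µM final, 1 h) followed a 3 h triplicate treatment of HEK293T lysate (495 µg per sample, Tris/CHAPS/IGEPAL buffer with protease inhibitors) with fragment at 200 µM or vehicle. Labelled DUBs were NeutrAvidin-enriched, digested with LysC and trypsin, and run by diaPASEF LC-MS/MS. The values, average log2 fragment/vehicle ratios by unpaired t-test, come from global-median-normalised Spectronaut label-free quantities. Proteins with ≥2 unique peptides were used.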

USP46 = USP46 (UniProt P62068)
Sequence of USP46 (P62068 whole entry): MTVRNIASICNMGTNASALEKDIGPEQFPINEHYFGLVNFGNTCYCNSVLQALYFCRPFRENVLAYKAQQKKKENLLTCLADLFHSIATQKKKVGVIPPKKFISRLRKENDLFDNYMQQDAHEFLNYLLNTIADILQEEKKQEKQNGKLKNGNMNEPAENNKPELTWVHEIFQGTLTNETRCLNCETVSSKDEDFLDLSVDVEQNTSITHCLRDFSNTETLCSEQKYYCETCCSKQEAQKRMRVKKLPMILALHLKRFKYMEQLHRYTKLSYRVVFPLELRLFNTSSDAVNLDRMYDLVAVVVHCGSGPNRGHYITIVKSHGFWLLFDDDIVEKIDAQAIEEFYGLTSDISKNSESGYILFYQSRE
In short: as §1

USP47 = target: T2, USP47 (UniProt Q96K76)
T2 sequence (whole entry): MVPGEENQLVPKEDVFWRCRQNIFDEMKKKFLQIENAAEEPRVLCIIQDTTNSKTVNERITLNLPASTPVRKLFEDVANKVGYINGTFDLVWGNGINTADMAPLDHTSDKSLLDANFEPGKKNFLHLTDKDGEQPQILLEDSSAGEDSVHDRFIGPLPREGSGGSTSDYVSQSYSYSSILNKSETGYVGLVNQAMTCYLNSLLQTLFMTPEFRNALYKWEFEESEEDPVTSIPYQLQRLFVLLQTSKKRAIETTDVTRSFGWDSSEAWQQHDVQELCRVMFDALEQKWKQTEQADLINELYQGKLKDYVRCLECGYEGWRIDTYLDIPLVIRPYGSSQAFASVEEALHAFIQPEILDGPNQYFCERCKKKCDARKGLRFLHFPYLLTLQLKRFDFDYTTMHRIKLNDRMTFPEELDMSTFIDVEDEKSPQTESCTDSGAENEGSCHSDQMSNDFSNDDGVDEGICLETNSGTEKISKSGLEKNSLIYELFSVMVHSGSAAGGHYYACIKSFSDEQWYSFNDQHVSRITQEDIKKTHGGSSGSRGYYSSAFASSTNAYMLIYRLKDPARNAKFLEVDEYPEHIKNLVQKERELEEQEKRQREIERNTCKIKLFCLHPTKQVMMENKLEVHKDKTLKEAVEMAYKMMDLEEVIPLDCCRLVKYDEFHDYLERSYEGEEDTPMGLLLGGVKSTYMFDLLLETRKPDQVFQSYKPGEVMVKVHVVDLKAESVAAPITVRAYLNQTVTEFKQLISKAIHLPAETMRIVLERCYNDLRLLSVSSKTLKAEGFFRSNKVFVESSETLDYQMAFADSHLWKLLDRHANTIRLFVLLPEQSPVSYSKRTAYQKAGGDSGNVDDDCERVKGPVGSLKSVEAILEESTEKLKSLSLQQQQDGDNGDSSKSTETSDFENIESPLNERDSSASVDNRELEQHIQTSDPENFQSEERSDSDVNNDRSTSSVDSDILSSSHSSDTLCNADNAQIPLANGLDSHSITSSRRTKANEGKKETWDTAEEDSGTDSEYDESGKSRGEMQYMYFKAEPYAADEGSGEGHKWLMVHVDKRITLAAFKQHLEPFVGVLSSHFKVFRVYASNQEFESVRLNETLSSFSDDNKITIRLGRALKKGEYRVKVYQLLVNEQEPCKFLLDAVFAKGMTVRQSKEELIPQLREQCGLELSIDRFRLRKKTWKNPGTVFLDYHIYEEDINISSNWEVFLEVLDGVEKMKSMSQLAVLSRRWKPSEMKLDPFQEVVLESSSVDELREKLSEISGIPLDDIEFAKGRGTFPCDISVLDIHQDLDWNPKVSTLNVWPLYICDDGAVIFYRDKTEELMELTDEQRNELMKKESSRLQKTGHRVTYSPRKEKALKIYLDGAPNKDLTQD
In short: as §1

USP48 = target: T3, USP48 (UniProt Q86UV5)
T3 sequence (whole entry): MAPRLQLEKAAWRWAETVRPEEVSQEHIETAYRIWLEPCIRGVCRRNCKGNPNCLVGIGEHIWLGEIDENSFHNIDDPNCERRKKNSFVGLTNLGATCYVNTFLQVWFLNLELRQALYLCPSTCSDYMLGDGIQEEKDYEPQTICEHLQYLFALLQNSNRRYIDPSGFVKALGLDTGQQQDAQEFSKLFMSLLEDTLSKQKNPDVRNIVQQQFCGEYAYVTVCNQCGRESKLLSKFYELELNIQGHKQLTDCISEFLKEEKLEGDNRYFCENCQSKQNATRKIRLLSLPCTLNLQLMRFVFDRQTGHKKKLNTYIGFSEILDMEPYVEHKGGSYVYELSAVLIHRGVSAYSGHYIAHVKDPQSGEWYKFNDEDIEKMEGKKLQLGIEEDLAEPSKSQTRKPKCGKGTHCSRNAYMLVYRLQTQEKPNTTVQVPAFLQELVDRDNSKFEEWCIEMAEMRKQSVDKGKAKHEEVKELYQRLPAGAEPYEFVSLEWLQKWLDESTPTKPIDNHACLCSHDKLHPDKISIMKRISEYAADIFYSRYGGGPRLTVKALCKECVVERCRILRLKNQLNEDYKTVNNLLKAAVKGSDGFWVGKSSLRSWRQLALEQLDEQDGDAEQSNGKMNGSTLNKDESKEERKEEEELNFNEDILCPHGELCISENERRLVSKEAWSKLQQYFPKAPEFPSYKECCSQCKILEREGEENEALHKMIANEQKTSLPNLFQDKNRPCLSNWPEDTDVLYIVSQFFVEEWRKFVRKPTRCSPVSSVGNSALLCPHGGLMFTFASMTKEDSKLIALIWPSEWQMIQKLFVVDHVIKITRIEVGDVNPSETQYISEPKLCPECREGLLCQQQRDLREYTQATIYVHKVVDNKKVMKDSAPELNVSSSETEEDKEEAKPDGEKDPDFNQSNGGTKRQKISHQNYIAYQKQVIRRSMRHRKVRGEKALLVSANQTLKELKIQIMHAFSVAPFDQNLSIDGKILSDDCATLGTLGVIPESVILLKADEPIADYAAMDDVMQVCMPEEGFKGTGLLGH
In short: as §1

USP5 = target: T4, USP5 (UniProt P45974)
T4 sequence (whole entry): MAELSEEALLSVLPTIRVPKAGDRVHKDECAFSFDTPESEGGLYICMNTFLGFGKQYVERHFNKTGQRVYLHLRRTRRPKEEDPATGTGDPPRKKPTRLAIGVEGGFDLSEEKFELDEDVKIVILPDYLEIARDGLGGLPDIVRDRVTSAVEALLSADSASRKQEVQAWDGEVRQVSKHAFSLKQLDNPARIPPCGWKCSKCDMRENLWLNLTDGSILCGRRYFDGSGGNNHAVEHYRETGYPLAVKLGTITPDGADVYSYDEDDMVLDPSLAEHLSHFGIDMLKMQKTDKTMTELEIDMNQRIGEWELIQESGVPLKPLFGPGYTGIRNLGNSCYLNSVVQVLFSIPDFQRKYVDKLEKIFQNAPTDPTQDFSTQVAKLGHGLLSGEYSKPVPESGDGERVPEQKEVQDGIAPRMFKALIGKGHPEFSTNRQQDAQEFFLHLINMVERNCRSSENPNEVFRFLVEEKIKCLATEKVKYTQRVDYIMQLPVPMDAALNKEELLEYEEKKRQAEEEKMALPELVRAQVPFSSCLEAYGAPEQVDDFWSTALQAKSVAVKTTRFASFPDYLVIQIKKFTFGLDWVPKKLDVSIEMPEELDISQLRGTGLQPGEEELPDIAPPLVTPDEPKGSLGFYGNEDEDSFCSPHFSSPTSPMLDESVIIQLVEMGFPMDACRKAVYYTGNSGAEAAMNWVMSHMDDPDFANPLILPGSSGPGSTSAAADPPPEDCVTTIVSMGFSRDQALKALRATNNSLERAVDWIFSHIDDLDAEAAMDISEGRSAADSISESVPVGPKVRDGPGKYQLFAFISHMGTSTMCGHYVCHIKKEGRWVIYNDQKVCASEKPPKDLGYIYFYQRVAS
In short: as §1

USP54 = USP54 (UniProt Q70EL1)
In short: as §1

USP7 = USP7 (UniProt Q93009)
Sequence of USP7 (Q93009 whole entry, looked up): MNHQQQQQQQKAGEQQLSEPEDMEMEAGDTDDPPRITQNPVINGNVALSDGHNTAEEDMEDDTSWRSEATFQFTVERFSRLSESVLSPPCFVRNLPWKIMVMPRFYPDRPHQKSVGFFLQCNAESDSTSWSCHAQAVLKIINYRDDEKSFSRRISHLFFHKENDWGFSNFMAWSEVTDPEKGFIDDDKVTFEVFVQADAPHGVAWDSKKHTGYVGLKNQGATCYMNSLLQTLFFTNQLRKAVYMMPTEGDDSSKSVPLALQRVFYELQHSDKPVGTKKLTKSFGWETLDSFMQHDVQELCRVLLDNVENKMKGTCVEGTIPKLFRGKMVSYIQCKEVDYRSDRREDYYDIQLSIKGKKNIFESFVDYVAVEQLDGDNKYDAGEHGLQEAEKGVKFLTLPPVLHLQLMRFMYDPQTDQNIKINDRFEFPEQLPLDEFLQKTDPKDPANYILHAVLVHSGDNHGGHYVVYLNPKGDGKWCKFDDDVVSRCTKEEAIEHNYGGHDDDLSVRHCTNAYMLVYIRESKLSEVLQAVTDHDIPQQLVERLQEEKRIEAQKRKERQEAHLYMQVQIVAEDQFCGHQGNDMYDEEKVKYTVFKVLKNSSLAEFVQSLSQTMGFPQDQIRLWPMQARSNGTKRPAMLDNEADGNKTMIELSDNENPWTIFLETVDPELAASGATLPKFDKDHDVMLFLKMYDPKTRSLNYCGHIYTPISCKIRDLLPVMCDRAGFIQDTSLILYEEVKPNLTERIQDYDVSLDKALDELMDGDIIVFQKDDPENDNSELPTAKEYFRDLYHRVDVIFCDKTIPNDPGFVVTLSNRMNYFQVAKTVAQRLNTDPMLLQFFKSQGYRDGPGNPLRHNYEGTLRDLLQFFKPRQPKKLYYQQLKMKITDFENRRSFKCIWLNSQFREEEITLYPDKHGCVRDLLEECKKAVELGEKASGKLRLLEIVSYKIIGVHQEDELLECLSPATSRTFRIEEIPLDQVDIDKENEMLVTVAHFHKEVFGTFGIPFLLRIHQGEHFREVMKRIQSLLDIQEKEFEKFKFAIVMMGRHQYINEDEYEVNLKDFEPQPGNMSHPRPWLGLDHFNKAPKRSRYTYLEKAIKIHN
In short: as §1

USP8 = target: T5, USP8 (UniProt P40818)
T5 sequence (whole entry): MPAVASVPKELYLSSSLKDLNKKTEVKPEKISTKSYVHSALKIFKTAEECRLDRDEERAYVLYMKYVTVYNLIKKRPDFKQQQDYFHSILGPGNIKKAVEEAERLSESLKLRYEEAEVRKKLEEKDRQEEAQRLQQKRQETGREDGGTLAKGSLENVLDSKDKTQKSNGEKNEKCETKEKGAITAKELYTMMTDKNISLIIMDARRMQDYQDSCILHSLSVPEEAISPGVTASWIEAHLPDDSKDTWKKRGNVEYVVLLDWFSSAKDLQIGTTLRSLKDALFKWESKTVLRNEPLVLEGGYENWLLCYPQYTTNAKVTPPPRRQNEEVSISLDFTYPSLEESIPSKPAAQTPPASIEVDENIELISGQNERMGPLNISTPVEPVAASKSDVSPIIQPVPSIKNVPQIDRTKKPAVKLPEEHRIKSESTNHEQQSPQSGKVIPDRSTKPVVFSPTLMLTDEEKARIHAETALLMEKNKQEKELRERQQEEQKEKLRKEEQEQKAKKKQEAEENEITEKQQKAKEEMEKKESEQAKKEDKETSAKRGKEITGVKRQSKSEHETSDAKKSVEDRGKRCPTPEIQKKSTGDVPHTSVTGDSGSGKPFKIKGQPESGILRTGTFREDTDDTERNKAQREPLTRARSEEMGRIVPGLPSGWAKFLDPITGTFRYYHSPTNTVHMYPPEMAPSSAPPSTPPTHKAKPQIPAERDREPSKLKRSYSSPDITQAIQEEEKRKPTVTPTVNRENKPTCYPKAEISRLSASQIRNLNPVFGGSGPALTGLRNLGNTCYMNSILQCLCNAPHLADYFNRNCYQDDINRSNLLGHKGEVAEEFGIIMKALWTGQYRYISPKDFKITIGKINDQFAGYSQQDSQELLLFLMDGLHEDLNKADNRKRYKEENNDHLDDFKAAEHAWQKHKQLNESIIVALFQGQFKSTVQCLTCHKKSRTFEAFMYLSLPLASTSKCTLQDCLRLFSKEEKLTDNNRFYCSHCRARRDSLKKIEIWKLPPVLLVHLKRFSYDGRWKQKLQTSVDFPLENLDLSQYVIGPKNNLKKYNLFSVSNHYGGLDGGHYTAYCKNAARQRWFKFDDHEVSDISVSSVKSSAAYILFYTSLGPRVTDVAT
In short: as §1

USP9X = USP9X (UniProt Q93008)
Sequence of USP9X (Q93008 whole entry): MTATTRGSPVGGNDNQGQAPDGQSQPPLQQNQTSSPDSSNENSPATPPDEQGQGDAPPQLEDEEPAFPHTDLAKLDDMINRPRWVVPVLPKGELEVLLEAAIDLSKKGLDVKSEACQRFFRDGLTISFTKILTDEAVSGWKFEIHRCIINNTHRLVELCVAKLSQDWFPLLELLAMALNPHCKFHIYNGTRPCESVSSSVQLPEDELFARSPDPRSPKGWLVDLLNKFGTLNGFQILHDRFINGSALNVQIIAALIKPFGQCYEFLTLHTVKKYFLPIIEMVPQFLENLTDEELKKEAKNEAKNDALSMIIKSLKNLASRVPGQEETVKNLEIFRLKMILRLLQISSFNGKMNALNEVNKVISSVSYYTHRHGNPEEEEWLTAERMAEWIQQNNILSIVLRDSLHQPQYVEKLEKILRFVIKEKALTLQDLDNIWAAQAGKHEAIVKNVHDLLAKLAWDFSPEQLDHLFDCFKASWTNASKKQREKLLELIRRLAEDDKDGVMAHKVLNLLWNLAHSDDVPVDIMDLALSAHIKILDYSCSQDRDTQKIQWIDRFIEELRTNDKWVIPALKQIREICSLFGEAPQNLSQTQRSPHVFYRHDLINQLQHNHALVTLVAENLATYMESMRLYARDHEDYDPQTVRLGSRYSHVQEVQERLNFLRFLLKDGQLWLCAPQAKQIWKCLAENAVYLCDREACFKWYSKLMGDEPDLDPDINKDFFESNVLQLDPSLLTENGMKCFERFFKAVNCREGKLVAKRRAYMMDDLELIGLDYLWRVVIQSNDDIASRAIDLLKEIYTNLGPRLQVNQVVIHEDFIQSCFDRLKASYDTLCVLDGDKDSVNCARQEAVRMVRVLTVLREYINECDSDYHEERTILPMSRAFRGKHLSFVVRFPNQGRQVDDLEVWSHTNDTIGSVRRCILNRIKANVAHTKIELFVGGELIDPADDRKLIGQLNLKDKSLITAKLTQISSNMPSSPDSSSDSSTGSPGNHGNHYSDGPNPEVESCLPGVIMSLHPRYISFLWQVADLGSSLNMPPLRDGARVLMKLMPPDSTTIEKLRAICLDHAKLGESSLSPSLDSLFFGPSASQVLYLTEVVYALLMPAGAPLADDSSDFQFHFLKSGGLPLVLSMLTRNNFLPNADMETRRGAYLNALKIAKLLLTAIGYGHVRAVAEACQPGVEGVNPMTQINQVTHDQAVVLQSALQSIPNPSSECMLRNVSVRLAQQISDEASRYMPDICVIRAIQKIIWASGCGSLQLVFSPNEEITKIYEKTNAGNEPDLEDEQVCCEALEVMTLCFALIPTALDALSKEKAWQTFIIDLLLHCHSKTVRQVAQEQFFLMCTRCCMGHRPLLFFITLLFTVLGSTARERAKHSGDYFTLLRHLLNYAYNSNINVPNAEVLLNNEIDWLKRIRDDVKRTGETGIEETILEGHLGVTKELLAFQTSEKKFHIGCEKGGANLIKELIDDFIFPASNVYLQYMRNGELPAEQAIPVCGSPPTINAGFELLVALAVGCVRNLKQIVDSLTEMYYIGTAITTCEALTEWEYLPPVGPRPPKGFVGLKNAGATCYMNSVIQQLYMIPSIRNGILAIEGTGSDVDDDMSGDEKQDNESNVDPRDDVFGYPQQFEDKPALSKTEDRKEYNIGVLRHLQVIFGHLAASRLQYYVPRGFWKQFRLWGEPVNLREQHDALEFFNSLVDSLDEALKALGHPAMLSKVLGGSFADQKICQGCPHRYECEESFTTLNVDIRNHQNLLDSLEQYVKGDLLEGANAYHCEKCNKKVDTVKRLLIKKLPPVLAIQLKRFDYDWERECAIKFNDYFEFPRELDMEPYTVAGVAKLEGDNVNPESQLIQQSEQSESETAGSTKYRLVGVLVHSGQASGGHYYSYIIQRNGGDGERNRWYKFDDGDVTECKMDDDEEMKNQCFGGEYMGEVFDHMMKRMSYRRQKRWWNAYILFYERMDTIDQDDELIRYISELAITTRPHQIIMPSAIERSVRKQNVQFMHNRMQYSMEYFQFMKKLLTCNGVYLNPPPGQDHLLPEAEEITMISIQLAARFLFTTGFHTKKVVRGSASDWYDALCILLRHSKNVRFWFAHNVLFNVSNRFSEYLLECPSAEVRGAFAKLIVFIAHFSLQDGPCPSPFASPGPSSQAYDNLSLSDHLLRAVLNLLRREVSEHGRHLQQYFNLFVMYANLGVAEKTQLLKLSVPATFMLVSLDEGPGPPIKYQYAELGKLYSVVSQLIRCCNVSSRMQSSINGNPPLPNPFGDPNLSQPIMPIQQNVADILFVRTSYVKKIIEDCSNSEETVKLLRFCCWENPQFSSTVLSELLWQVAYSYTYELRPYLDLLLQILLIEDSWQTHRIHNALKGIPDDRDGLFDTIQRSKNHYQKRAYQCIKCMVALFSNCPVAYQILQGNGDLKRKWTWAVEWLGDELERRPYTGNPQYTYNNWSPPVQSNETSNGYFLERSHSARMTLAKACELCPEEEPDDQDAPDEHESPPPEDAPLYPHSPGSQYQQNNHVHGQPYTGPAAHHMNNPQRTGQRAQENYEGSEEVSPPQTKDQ
In short: as §1

UniProt O00487 = target: UniProt O00487
Sequence of UniProt O00487 (O00487 whole entry): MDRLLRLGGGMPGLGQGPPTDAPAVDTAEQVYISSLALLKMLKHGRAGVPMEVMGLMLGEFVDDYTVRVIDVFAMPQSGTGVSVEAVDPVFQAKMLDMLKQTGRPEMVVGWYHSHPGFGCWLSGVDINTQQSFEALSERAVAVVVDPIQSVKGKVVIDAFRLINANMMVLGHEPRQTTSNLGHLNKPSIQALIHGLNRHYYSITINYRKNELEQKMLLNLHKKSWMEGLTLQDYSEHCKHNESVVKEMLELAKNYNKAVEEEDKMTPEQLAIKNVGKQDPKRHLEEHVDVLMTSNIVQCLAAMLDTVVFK
In short: as §1

Measured: log2 ratio of Biotin-Ahx-Ub-VS probe labelling

Cc1ccccc1C1(CNC(=O)CCl)CCOCC1
inactive: USP42 -0.0942 | USP46 0.0453 | USP47 -0.619 | USP48 -0.295 | USP5 0.17 | USP54 0.35 | USP7 -0.102 | USP8 -0.0708 | USP9X -0.0641 | UniProt O00487 -0.115

From the supplement of paper PMC11732987, “Enantioselective OTUD7B fragment discovery through chemoproteomics screening and high-throughput optimisation” (Communications Chemistry, 2025)
